# PubChem BioAssay (Tox21)
# Values joined by “and” are separate entries in the source; they are usually repeats but may differ in a detail not shown here. Equal entries are not always repeated. Results filed as inconclusive are left out. A call without a number means that no potency is given here. More than one record can exist for a structure, and the calls need not agree. Active and inactive are the calls of the source. Calls come from the whole dose curve; as a rule, active = well fitted cell-killing curve with a large enough effect in the repeat runs; inconclusive = weak or mixed curves, or effect the other way; inactive = no such curve, though single readings can be large or run the other way.
# Assay: qHTS assay for identifying genotoxic compounds that show differential cytotoxicity against isogenic chicken DT40 cell lines with known DNA damage response pathways - Rev3 mutant cell line (AID 743014); note: nearly all actives have a fitted effect of over 55% in size
# Conditions: chicken DT40 Rev3-/- viability, CellTiter-Glo, 40 h; series mostly up to 68.4 µM; activity, negative = cytotoxicity: at the top concentration
# Source text: National Center for Advancing Translational Sciences [NCATS]
# NIH Chemical Genomics Center [NCGC]
# U.S. Environmental Protection Agency [EPA]
# National Institutes of Environmental Health Sciences [NIEHS]
# National Toxicology Program [NTP]
# U.S. Food and Drug Administration [FDA]
# DNA repair pathways play a critical role in cellular homeostasis by repairing DNA damage induced by endogenous processes and xenobiotics. Isogenic chicken DT40 cell lines deficient in different DNA repair pathways can be used to identify genotoxic compounds and aid in characterizing the nature of the DNA damage induced. Two DNA repair-deficient cell lines with disrupted genes, Rad54/Ku70 or Rev3, were used to screen the Tox21 10K compound library. Possible genotoxicity was based on the presence of a significant increase in cytotoxicity in one or more of the DNA repair-deficient cell lines compared to that observed in the parental DNA repair-proficient cell line. CellTiter Glo viability assay (Promega, Madison, WI) was used to measure cell viability in these cells after compound treatment. This assay includes the data from the Rev3 mutant cell line.
# Tox21 Assay Protocol Summary:
# 300 DT40 mutant cells in 5 uL/well were dispensed into white, solid-bottom 1536-well plates using a Multidrop Combi (ThermoFisher Scientific, Waltham, MA) dispenser. After the assay plates were incubated at 37 C/5% CO2 for approximately 0.5 hour, 23 nL of compounds dissolved in DMSO, positive controls or DMSO only was transferred into the assay plate by a pintool work station (Kalypsys, San Diego, CA). The assay plates were incubated at 37 C/5% CO2 for 40 hours. After 5 uL per well of CellTiter-Glo reagent was added into each well of the assay plates, the plates were incubated for 30 min at room temperature and the luminescence intensity of the plates was measured using a ViewLux (PerkinElmer, Shelton, CT) plate reader.
# Potency is the fitted concentration of half-maximal effect.
SMILES,Potency,"activity, negative = cytotoxicity"
O=C(O)COc1ccccc1,inactive,–
CN(C)C(=O)C(c1ccccc1)c1ccccc1,inactive,–
COS(=O)(=O)OC,inactive,–
C=C(C)C(=O)OCC(CC)CCCC (stereo not given),–,5.33% (inactive)
C=CCN=C=S,62.5 µM (active),–
c1ccc2c(c1)CCCC2,–,4.44% (inactive)
Nc1ncc([N+](=O)[O-])s1,inactive,–
C=CC#N,inactive,–
ClCCOCCCl,inactive,–
C=CC(=O)OCCCCCC(C)C,inactive,–
CCNc1nc(Cl)nc(NC(C)C)n1,inactive,–
CN(C)C(=O)Cl,inactive,–
CC[N+](=O)[O-],inactive,–
O=[N+]([O-])c1ccc(Cl)cc1,inactive,–
Cc1ccc(N=C=O)cc1N=C=O,–,-18.3% [at 95 µM] (inactive)
Nc1ccc([As](=O)(O)O)cc1,inactive and 29.8 µM (active),–
OCCCCO,inactive,–
O=C(O)C(Br)Br,inactive,–
Nc1nc(N)nc(NC2CC2)n1,inactive,–
N#CN=C(N)N,–,-11.6% (inactive)

SMILES,Potency,"activity, negative = cytotoxicity"
Nc1cc(Cl)cc(Cl)c1,inactive,–
O=S(=O)(O)OOS(=O)(=O)O,inactive,–
CC(C)(C)C(=O)CCl,–,4.11% (inactive)
Cl[C@H]1OCCO[C@@H]1Cl,–,-1.61% (inactive)
COc1cc(-c2ccc(N)c(OC)c2)ccc1N,14.7 µM (active),–
CCCCCCCCCCCCCCCCCC(=O)O,60.7 µM (active) and inactive,–
Cc1cccc(N)c1,inactive,–
CNC(=O)O/N=C/C(C)(C)S(C)(=O)=O,inactive,–
Cc1cccc(C)c1N,–,-16.8% [at 95 µM] (inactive)
Cc1cccc(C)c1NC(=O)CN1CCCC1=O,inactive,–
CCOc1ccc(N)cc1,–,-4.71% (inactive)
[N-]=[N+]=CC(=O)OC[C@H](N)C(=O)O,inactive,–
NNc1ccccc1,inactive and 60.4 µM (active),–
C[C@]12CC[C@H](O)CC1=CC[C@@H]1[C@@H]2CC[C@]2(C)C(=O)CC[C@@H]12,26.6 µM (active) and 68.7 µM (active) and 54.5 µM (active),–
Oc1c(Br)cc(Br)cc1Br,inactive,–
C[C@H]1C(=O)O[C@@H]2CCN3CC=C(COC(=O)[C@](C)(O)[C@]1(C)O)[C@H]23,inactive and 15.4 µM (active),–
Nc1ccc(N)cc1,19.4 µM (active) and 54.5 µM (active),–
O=[N+]([O-])c1cc([As](=O)(O)O)ccc1O,inactive,–
CCCCC(CC)C(=O)Cl (stereo not given),inactive,–
Sc1ccccc1,inactive,–
